Results published in PubChem BioAssay (Tox21).
Inconclusive results are not listed. A call without a number means that no potency is given here. Unmarked numbers belong to inactive results. Calls of active or inactive are those of the source. Calls follow the shape of the dose curve; as a rule, active = well fitted curve in the direction sought with a large enough effect in the repeat runs; inconclusive = weak or mixed curves; inactive = no such curve, though single readings can be large; an effect the other way counts as inactive or inconclusive.

Legend:
[1] = qHTS assay to identify small molecule agonists of the RXR signaling pathway - cell viability counter screen (AID 1159529);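 also: HEK 293T cells carrying an RXR-alpha UAS beta-lactamase reporter; series mostly up to about 77 µM; nearly all actives have a fitted effect of over 50% in size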
Procedure, shortened: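 In this parallel viability measure, GeneBLAzer RXR-alpha HEK 293T cells (2% charcoal-stripped FBS) were given a 5 hr preincubation, treated with compounds 16 hr at 37 C, and read by CellTiter-Glo luminescence.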

[2] = qHTS assay to identify small molecule antagonists of the retinoid acid receptor (RAR) signaling pathway - cell viability counter screen (AID 1159551); also: nearly all actives have a fitted effect of over 35% in size
Procedure, shortened: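 Measured by luminescent ATP detection, viability reflects C3RL4 cells treated 6 h at 37 C with test chemicals in the presence of 1 uM (final) retinol.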

[3] = qHTS assay to identify small molecule antagonists of the retinoic acid receptor (RAR) signaling pathway (AID 1159552; also: nearly all actives have a fitted effect of over 50% in size)
Procedure, shortened: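 C3RL4 RARE-luc cells, overnight plating; retinol 1 uM final added right after compound; 6 hr 37 C; luciferase read at 30 min RT.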

[4] = qHTS assay to identify small molecule agonists of the retinoic acid receptor (RAR) signaling pathway (AID 1159553); also: potency is read from the fitted curve at half-maximal effect
Procedure, shortened: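 6 hr compound exposure (DMSO vehicle) of overnight-plated C3RL4 RARE-luc cells at 37 C; luminescence quantified after 30 min RT with luciferase reagent.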

[5] = qHTS assay to identify small molecule antagonists of the estrogen related receptor (ERR) signaling pathway from Tox21 library - cell viability counter screen (AID 1224834); also: nearly all actives have a fitted effect of over 30% in size
Procedure, shortened: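 Seeded ERR cells were rested 6 h at 37 C/5% CO2 before compounds, positive and negative controls or DMSO were added. Incubation continued for 17.5 h, and viability was then quantified by CellTiter-Fluor fluorescence.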

[6] = biological target: Luciferin 4-monooxygenase (Photinus pyralis) (UniProt P08659); assay: qHTS assay to identify small molecule inhibitors of firefly luciferase (AID 1224835); also: nearly all actives have a fitted effect of over 25% in size; also: potency is read from the fitted curve at half-maximal effect; as to activity change, negative = inhibition: series mostly up to about 120 µM
Procedure, shortened: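 Inhibition of purified Photinus luciferase is measured by luminescence. Substrate levels (D-luciferin, ATP) sit at their KM values. Each compound is tested in a concentration series.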

[7] = qHTS assay to identify small molecule agonists of the constitutive androstane receptor (CAR) signaling pathway - cell viability counter screen (AID 1224836); also: series mostly up to about 92 µM; nearly all actives have a fitted effect of over 45% in size
Procedure, shortened: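 Using CellTiter-Fluor, viability of HepG2 cells harbouring hCAR and CYP2B6-2.2kb was measured following 23 h incubation with a 15-concentration compound series plus PK11195 (0.75 uM final).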

[8] = qHTS assay to identify small molecule antagonists of the constitutive androstane receptor (CAR) signaling pathway - cell viability counter screen (AID 1224837); also: series mostly up to about 92 µM; nearly all actives have a fitted effect of over 45% in size
Procedure, shortened: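 To flag cytotoxic false antagonists, HepG2 hCAR/CYP2B6-2.2kb cells were treated 23 hr with 15-concentration compound series and 50 nM CITCO at 37 C/5% CO2; CellTiter-Fluor fluorescence was the measured end point.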

[9] = biological target: Nuclear receptor subfamily 1 group I member 3 (Homo sapiens) (UniProt Q14994); assay: qHTS assay to identify small molecule antagonists of the constitutive androstane receptor (CAR) signaling pathway (AID 1224838);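 also: HepG2 cells stably expressing hCAR with CYP2B6 luciferase reporter stimulated by CITCO; nearly all actives have a fitted effect of over 40% in size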
Procedure, shortened: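 Human hepatoma HepG2 cells expressing hCAR and a CYP2B6 promoter (2.2 kb) luciferase construct; compound titration (15 points) with 50 nM CITCO final, 24 h at 37 C/5% CO2; luminescence via ONE-Glo after 30 min at room temperature.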

[10] = biological target: Nuclear receptor subfamily 1 group I member 3 (Homo sapiens) (UniProt Q14994); assay: qHTS assay to identify small molecule agonists of the constitutive androstane receptor (CAR) signaling pathway (AID 1224839);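 also: HepG2 cells stably carrying human CAR and a CYP2B6 luciferase reporter; series mostly up to about 92 µM; nearly all actives have a fitted effect of over 15% in size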
Procedure, shortened: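 Double-stable HepG2 cells (hCAR, CYP2B6-2.2kb) seeded 4 h before compound addition. Exposure 24 h with 0.75 uM PK11195 final. Luciferase detected by ONE-Glo.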

Chain of Luciferin 4-monooxygenase (Photinus pyralis) (P08659 whole entry, looked up): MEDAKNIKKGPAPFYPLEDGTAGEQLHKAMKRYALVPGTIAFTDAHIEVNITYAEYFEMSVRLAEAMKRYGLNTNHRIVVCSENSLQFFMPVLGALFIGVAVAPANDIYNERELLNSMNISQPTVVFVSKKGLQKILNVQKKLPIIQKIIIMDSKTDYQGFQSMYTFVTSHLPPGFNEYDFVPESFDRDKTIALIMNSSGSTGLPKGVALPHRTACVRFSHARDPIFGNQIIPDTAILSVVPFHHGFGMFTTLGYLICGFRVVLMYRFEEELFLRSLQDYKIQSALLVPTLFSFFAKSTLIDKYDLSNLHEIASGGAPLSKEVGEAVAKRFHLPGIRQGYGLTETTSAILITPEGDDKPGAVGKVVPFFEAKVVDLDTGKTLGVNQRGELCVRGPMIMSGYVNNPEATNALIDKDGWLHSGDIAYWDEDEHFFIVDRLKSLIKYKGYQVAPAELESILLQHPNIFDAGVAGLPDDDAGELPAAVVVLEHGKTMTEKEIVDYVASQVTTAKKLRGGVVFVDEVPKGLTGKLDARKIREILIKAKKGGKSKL
Chain of Nuclear receptor subfamily 1 group I member 3 (Homo sapiens) (Q14994 whole entry, looked up): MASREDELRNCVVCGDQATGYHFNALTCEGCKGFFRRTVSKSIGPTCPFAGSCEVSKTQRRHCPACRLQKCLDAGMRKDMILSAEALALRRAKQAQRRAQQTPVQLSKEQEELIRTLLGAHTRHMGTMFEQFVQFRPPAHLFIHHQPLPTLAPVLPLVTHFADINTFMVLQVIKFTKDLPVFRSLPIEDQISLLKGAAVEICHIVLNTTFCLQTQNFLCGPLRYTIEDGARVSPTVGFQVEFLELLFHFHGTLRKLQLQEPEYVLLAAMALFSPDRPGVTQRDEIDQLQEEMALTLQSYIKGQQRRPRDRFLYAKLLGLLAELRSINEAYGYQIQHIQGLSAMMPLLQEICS

## CC(=O)C1C(=O)C=C(C)OC1=O (stereo unspecified)
[1]
  outcome: inactive
[2]
  outcome: inactive
[3]
  outcome: inactive
[4]
  Potency: inactive
[5]
  outcome: inactive
[6]
  Potency: inactive
[7]
  outcome: inactive
[8]
  outcome: inactive
[9]
  Potency: inactive
[10]
  Potency: inactive

## CC(=O)CC(=O)OC(C)(C)C
[1]
  outcome: inactive
[2]
  outcome: inactive
[3]
  outcome: inactive
[4]
  Potency: inactive
[5]
  outcome: inactive
[6]
  Potency: inactive
[7]
  outcome: inactive
[8]
  outcome: inactive
[9]
  Potency: inactive
[10]
  Potency: inactive

## CC/C=C\CCOC(=O)c1ccccc1O
[1]
  outcome: inactive
[2]
  outcome: inactive
[3]
  outcome: inactive
[4]
  Potency: inactive
[5]
  outcome: inactive
[6]
  Potency: 17.8 µM (active)
[7]
  outcome: inactive
[8]
  outcome: inactive
[9]
  Potency: inactive
[10]
  Potency: inactive

## CC(Oc1cc(Cl)ccc1Cl)C(=O)O (stereo unspecified)
[1]
  outcome: inactive
[2]
  outcome: inactive
[3]
  outcome: inactive
[4]
  Potency: inactive
[5]
  outcome: inactive
[6]
  Potency: inactive
[7]
  outcome: inactive
[8]
  outcome: inactive
[9]
  Potency: inactive
[10]
  Potency: inactive

## O=C(NCN1CCOCC1)c1cnccn1
[1]
  outcome: inactive
[2]
  outcome: inactive
[3]
  outcome: inactive
[4]
  Potency: inactive
[5]
  outcome: inactive
[7]
  outcome: inactive
[8]
  outcome: inactive
[9]
  Potency: inactive
[10]
  Potency: inactive

## COc1cc2c(cc1OC)C(=O)C(CC1CCN(Cc3ccccc3)CC1)C2 (stereo unspecified)
[1]
  outcome: inactive
[2]
  outcome: inactive
[3]
  outcome: inactive
[4]
  Potency: inactive
[5]
  outcome: inactive
[6]
  Potency: inactive
[7]
  outcome: inactive
[8]
  outcome: inactive
[9]
  Potency: inactive
[10]
  Potency: inactive

## O=Cc1ccccc1Cl
[1]
  outcome: inactive
[2]
  outcome: inactive
[3]
  outcome: inactive
[4]
  Potency: inactive
[5]
  outcome: inactive
[6]
  Potency: inactive
[7]
  outcome: inactive
[8]
  outcome: inactive
[9]
  Potency: inactive
[10]
  Potency: inactive

## C/C=C(\C)C(=O)OCCc1ccccc1
[1]
  outcome: inactive
[2]
  outcome: inactive
[3]
  outcome: inactive
[4]
  Potency: 27.3 µM (active)
[5]
  outcome: inactive
[7]
  outcome: inactive
[8]
  outcome: inactive
[9]
  Potency: inactive
[10]
  Potency: inactive

## CC/C(C)=N\O[Si](C)(O/N=C(\C)CC)O/N=C(\C)CC
[1]
  outcome: inactive
[2]
  outcome: inactive
[3]
  outcome: inactive
[4]
  Potency: inactive
[5]
  outcome: inactive
[6]
  Potency: inactive
[7]
  outcome: inactive
[8]
  outcome: inactive
[9]
  Potency: inactive
[10]
  Potency: inactive

## N#CCC(=O)NN
[1]
  outcome: inactive
[2]
  outcome: inactive
[3]
  outcome: inactive
[4]
  Potency: inactive
[5]
  outcome: inactive
[7]
  outcome: inactive
[8]
  outcome: inactive
[9]
  Potency: inactive
[10]
  Potency: inactive

## CC1(C)CC(OC(=O)CCCCCCCCC(=O)OC2CC(C)(C)NC(C)(C)C2)CC(C)(C)N1
[1]
  activity change, negative = cytotoxicity: -17.6% [at 15.8 µM]
[2]
  activity change, negative = cytotoxicity: -0.597% [at 19 µM]
[3]
  activity, negative = inhibition: 10.8% [at 19 µM]
[4]
  Potency: inactive
[5]
  viability change, negative = cytotoxic: -0.749% [at 19 µM]
[6]
  activity change, negative = inhibition: 0.839% [at 23.6 µM]
[7]
  viability change, negative = cytotoxic: -0.169% [at 19 µM]
[8]
  activity change, negative = cytotoxicity: -3.96% [at 19 µM]
[9]
  activity, negative = inhibition: 7.36% [at 19 µM]
[10]
  activation: -1.81% [at 19 µM]

## CC(=O)O[Si](C)(OC(C)=O)OC(C)=O
[1]
  outcome: inactive
[2]
  outcome: inactive
[3]
  outcome: inactive
[4]
  Potency: inactive
[5]
  outcome: inactive
[6]
  Potency: inactive
[7]
  outcome: inactive
[8]
  outcome: inactive
[9]
  Potency: inactive
[10]
  Potency: inactive

## O=S(=O)(O)c1ccc2c(N=Nc3ccc(S(=O)(=O)O)c4ccccc34)c(O)c(S(=O)(=O)O)cc2c1
[1]
  activity change, negative = cytotoxicity: 0.355% [at 6.97 µM]
[2]
  activity change, negative = cytotoxicity: -2.67% [at 8.39 µM]
[3]
  activity, negative = inhibition: 111% [at 8.39 µM]
[4]
  activation: -2.37% [at 8.36 µM]
[5]
  viability change, negative = cytotoxic: -6.16% [at 8.39 µM]
[7]
  viability change, negative = cytotoxic: -7.02% [at 8.39 µM]
[8]
  activity change, negative = cytotoxicity: -18.2% [at 8.39 µM]
[9]
  activity, negative = inhibition: -7.08% [at 8.39 µM]
[10]
  activation: 0.066% [at 8.39 µM]

## O=C(O)CCCCCC(=O)O
[1]
  outcome: inactive
[2]
  outcome: inactive
[3]
  outcome: inactive
[4]
  Potency: inactive
[5]
  outcome: inactive
[6]
  Potency: inactive
[7]
  outcome: inactive
[8]
  outcome: inactive
[9]
  Potency: inactive
[10]
  Potency: inactive

## CCCCCCCCCOC(=O)c1ccccc1C(=O)OCCCCCCCCC
[1]
  outcome: inactive
[2]
  outcome: inactive
[3]
  outcome: inactive
[4]
  Potency: inactive
[5]
  outcome: inactive
[7]
  outcome: inactive
[8]
  outcome: inactive
[9]
  Potency: inactive
[10]
  Potency: inactive

## Cc1cc(-c2ccccc2)nnc1NCCN1CCOCC1
[1]
  outcome: inactive
[2]
  outcome: inactive
[3]
  outcome: inactive
[4]
  Potency: inactive
[5]
  outcome: inactive
[7]
  outcome: inactive
[8]
  outcome: inactive
[9]
  Potency: inactive
[10]
  Potency: inactive

## CC(=O)c1cc(C)oc1C
[1]
  outcome: inactive
[2]
  outcome: inactive
[3]
  outcome: inactive
[4]
  Potency: inactive
[5]
  outcome: inactive
[6]
  Potency: inactive
[7]
  outcome: inactive
[8]
  outcome: inactive
[9]
  Potency: inactive
[10]
  Potency: inactive

## CCCc1ccc(O)cc1
[1]
  outcome: inactive
[2]
  outcome: inactive
[3]
  outcome: inactive
[4]
  Potency: inactive
[5]
  outcome: inactive
[6]
  Potency: inactive
[7]
  outcome: inactive
[8]
  outcome: inactive
[9]
  Potency: inactive
[10]
  Potency: inactive

## CC(O)CC(C)O (stereo unspecified)
[1]
  outcome: inactive
[2]
  outcome: inactive
[3]
  outcome: inactive
[4]
  Potency: inactive
[5]
  outcome: inactive
[6]
  Potency: inactive
[7]
  outcome: inactive
[8]
  outcome: inactive
[9]
  Potency: inactive
[10]
  Potency: inactive

## CCC[C@@H]1C[C@@H](C(=O)N[C@@H]([C@H]2O[C@H](SC)[C@H](O)[C@@H](O)[C@H]2O)[C@@H](C)O)N(C)C1
[1]
  outcome: inactive
[2]
  outcome: inactive
[3]
  outcome: inactive
[4]
  Potency: inactive
[5]
  outcome: inactive
[7]
  outcome: inactive
[8]
  outcome: inactive
[9]
  Potency: inactive

## Cc1cccc(Cl)c1
[1]
  outcome: inactive
[2]
  outcome: inactive
[3]
  outcome: inactive
[4]
  Potency: inactive
[5]
  outcome: inactive
[7]
  outcome: inactive
[8]
  outcome: inactive
[9]
  Potency: inactive
[10]
  Potency: inactive

## O/N=C/C=N/O
[1]
  outcome: inactive
[2]
  outcome: inactive
[3]
  outcome: inactive
[4]
  Potency: inactive
[5]
  outcome: inactive
[6]
  Potency: inactive
[7]
  outcome: inactive
[8]
  outcome: inactive
[9]
  Potency: inactive
[10]
  Potency: inactive

## C=CCCCC
[1]
  outcome: inactive
[2]
  outcome: inactive
[3]
  outcome: inactive
[4]
  Potency: inactive
[5]
  outcome: inactive
[6]
  Potency: inactive
[7]
  outcome: inactive
[8]
  outcome: inactive
[9]
  Potency: inactive
[10]
  Potency: inactive

## O=C1c2ccccc2C(=O)c2cc(Cl)ccc21
[1]
  activity change, negative = cytotoxicity: 5.38% [at 6.97 µM]
[2]
  activity change, negative = cytotoxicity: 3.77% [at 8.39 µM]
[3]
  activity, negative = inhibition: 30% [at 8.39 µM]
[4]
  activation: 2.57% [at 8.36 µM]
[5]
  viability change, negative = cytotoxic: 1.32% [at 8.39 µM]
[6]
  activity change, negative = inhibition: 0.579% [at 10.5 µM]
[7]
  viability change, negative = cytotoxic: -1.2% [at 8.39 µM]
[8]
  activity change, negative = cytotoxicity: 2.26% [at 8.39 µM]
[9]
  activity, negative = inhibition: 54.9% [at 8.39 µM]
[10]
  activation: 8.38% [at 8.39 µM]
